The source of these data is ChEMBL document CHEMBL1961873, “Compounds: GSK PKIS; Assays: Nanosyn kinase panel” (2012).

In assay [1] the target is Ribosomal protein S6 kinase alpha-6 (Homo sapiens) (UniProt Q9UK32). The conditions noted are these: at 1 µM.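 Also: each value is a mean inhibition of RSK4 from a GSK PKIS panel screen.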
For assay [2], the target named is T1, Serine/threonine-protein kinase Sgk1 (Homo sapiens) (UniProt O00141).
T1 sequence (whole entry): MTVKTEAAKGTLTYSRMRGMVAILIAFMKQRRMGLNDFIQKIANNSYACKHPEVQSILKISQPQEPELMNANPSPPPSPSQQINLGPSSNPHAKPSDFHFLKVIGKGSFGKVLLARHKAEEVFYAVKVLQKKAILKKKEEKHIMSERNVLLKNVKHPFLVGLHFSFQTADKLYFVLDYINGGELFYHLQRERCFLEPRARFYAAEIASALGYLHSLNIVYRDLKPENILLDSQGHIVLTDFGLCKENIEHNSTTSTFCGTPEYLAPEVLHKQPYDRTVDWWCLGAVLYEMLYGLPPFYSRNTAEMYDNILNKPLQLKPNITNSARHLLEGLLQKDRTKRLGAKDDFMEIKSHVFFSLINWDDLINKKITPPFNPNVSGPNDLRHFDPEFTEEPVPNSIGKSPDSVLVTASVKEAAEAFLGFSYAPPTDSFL
The note with it: at 0.1 µM.

In assay [3] the target is T1, Serine/threonine-protein kinase Sgk1 (Homo sapiens). The conditions noted are these: at 1 µM.
The target of assay [4] is T2, Serine/threonine-protein kinase Sgk2 (Homo sapiens) (UniProt Q9HBY8).
T2 sequence (whole entry): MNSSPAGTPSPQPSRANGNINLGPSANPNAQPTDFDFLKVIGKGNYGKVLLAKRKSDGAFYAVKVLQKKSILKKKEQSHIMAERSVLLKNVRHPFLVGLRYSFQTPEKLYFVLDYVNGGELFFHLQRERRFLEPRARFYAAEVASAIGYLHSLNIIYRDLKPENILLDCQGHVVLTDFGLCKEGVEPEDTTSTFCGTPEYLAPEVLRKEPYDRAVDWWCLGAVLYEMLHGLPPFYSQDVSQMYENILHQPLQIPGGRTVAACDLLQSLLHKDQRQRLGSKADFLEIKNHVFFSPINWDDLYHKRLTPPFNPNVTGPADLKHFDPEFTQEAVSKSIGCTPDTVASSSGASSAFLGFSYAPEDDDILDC
The note with it: at 0.1 µM.

Assay [5] addresses T2, Serine/threonine-protein kinase Sgk2 (Homo sapiens). The conditions noted are these: at 1 µM.
The target of assay [6] is T3, Serine/threonine-protein kinase Sgk3 (Homo sapiens) (UniProt Q96BR1).
T3 sequence (whole entry): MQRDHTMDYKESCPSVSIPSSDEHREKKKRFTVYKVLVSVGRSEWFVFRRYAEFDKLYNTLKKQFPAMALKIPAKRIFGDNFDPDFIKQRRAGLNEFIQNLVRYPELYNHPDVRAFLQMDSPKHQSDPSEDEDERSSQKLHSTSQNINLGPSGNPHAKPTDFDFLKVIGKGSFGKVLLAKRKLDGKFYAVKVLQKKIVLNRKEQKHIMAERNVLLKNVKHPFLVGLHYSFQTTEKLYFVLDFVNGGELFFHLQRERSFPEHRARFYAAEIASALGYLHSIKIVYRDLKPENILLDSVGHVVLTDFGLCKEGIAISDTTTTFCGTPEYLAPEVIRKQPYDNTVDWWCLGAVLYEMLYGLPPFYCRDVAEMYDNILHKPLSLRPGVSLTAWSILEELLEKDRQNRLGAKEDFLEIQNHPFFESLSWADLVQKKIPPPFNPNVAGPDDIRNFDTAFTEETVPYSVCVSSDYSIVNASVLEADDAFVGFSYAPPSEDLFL
The note with it: at 0.1 µM.

Assay [7] addresses T3, Serine/threonine-protein kinase Sgk3 (Homo sapiens). The conditions noted are these: at 1 µM.
The target of assay [8] is 5'-AMP-activated protein kinase catalytic subunit alpha-1 (Homo sapiens) (UniProt Q13131). The conditions noted are these: at 0.1 µM.
Sequence of 5'-AMP-activated protein kinase catalytic subunit alpha-1 (Homo sapiens) (Q13131 whole entry, looked up): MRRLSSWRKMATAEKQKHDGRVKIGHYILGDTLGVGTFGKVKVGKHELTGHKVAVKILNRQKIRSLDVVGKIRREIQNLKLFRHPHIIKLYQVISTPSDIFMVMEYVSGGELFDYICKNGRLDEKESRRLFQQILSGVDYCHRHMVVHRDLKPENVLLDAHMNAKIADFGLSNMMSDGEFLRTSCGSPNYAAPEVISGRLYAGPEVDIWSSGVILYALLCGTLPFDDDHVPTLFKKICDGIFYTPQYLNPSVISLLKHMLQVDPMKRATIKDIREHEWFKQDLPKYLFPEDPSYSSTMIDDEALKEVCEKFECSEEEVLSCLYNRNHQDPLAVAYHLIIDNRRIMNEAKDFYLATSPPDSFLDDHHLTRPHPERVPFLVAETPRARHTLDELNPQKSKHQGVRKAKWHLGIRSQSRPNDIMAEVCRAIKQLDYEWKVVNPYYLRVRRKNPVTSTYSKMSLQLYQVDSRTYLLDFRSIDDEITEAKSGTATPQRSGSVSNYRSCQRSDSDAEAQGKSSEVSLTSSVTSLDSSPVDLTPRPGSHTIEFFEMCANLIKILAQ
For assay [9] the target is unchanged. The conditions noted are these: at 1 µM.
For assay [10], the target named is 5'-AMP-activated protein kinase catalytic subunit alpha-2 (Homo sapiens) (UniProt P54646). The note with it: at 0.1 µM.
Sequence of 5'-AMP-activated protein kinase catalytic subunit alpha-2 (Homo sapiens) (P54646 whole entry, looked up): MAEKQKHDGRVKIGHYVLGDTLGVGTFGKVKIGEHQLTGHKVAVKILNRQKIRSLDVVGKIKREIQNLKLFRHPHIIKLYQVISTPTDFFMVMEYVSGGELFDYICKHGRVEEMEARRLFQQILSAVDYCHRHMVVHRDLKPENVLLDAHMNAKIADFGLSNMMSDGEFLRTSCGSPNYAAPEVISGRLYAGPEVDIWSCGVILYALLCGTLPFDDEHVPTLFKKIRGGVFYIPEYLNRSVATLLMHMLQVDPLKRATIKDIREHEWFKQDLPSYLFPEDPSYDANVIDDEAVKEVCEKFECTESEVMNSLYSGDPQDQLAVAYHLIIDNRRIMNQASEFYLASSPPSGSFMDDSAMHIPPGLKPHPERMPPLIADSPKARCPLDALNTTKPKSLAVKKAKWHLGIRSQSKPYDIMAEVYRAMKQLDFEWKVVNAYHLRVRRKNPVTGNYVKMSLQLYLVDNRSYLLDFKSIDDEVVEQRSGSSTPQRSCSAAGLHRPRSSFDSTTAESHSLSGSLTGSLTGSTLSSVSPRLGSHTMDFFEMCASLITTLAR
For assay [11] the target is unchanged. The note with it: at 1 µM.
For assay [12], the target named is T4, NUAK family SNF1-like kinase 1 (Homo sapiens) (UniProt O60285).
T4 sequence (whole entry): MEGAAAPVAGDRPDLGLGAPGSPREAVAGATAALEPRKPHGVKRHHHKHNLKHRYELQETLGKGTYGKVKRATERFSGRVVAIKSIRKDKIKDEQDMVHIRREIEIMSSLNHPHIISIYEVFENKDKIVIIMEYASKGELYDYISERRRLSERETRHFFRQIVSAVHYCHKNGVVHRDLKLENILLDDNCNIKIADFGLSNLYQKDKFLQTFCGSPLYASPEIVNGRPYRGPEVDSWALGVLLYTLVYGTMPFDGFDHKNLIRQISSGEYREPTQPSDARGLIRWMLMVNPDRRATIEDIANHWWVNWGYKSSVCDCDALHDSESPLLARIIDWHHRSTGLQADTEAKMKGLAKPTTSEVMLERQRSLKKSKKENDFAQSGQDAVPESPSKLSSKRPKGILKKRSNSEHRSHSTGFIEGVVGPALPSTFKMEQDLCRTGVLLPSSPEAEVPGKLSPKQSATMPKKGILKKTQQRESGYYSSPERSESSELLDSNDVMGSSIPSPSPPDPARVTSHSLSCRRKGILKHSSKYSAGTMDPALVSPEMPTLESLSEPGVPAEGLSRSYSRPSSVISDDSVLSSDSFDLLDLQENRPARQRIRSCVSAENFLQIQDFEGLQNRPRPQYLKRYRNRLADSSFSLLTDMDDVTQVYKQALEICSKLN
The note with it: at 0.1 µM.

The target of assay [13] is T4, NUAK family SNF1-like kinase 1 (Homo sapiens). The note with it: at 1 µM.
For assay [14], the target named is T5, Serine/threonine-protein kinase BRSK1 (Homo sapiens) (UniProt Q8TDC3).
T5 sequence (whole entry): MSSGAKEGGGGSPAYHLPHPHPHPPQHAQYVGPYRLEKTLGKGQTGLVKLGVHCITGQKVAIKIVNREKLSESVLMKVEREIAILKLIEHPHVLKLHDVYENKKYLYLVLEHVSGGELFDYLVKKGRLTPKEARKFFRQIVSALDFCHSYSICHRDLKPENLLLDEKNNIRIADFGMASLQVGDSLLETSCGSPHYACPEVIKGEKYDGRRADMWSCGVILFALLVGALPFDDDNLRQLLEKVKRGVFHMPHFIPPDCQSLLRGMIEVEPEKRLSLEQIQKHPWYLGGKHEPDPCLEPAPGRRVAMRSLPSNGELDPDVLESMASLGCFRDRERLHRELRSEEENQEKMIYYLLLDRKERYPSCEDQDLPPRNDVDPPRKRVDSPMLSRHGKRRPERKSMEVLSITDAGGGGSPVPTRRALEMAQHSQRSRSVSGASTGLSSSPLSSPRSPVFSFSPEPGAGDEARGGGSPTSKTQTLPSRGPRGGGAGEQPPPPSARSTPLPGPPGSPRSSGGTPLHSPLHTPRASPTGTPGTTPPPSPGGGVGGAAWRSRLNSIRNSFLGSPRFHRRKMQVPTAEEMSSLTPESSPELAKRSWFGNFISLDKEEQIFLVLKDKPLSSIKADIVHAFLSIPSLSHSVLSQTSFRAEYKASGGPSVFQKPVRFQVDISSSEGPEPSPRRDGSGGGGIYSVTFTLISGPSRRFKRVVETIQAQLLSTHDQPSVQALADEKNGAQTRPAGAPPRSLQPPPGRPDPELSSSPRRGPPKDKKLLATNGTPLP
The note with it: at 0.1 µM.

The target in assay [15] is T5, Serine/threonine-protein kinase BRSK1 (Homo sapiens). The note with it: at 1 µM.
Assay [16] concerns the target T6, Serine/threonine-protein kinase BRSK2 (Homo sapiens) (UniProt Q8IWQ3).
T6 sequence (whole entry): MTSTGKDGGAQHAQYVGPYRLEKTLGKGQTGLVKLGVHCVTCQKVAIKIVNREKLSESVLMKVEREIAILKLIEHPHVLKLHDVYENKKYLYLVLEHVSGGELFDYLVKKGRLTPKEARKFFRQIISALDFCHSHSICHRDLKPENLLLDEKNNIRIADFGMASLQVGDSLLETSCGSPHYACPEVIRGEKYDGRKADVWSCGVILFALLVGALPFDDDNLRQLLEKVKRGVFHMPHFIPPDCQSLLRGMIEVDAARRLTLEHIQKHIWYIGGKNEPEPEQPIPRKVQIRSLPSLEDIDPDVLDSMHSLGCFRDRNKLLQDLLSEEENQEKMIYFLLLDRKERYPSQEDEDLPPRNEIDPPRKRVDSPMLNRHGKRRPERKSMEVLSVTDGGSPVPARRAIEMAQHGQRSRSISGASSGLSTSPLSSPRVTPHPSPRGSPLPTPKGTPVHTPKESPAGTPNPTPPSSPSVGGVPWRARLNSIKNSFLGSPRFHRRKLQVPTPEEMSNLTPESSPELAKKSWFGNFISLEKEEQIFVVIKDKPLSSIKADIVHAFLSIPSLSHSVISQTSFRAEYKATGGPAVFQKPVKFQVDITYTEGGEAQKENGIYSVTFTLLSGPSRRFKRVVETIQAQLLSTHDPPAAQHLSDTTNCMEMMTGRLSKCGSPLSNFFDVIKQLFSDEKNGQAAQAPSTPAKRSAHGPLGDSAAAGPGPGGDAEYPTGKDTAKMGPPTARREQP
The conditions noted are these: at 0.1 µM.

Assay [17] addresses T6, Serine/threonine-protein kinase BRSK2 (Homo sapiens). The conditions noted are these: at 1 µM.
The target in assay [18] is Calcium/calmodulin-dependent protein kinase type 1D (Homo sapiens) (UniProt Q8IU85). The note with it: at 0.1 µM.
Sequence of Calcium/calmodulin-dependent protein kinase type 1D (Homo sapiens) (Q8IU85 whole entry, looked up): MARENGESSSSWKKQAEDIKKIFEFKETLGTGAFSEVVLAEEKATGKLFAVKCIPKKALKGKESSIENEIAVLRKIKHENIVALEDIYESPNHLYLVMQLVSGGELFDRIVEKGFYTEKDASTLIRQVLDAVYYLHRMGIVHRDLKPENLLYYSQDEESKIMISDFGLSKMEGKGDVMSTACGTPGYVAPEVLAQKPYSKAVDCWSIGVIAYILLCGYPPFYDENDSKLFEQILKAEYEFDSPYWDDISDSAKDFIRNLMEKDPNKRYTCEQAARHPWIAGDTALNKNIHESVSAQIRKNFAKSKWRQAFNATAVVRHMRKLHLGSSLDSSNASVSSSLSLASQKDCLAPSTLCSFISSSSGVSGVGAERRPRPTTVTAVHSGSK
For assay [19] the target is unchanged. The conditions noted are these: at 1 µM.
For assay [20], the target named is Calcium/calmodulin-dependent protein kinase type II subunit alpha (Homo sapiens) (UniProt Q9UQM7). The conditions noted are these: at 0.1 µM.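 Also: reported values are averages (mean inhibition of CAMK2A).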
Sequence of Calcium/calmodulin-dependent protein kinase type II subunit alpha (Homo sapiens) (Q9UQM7 whole entry): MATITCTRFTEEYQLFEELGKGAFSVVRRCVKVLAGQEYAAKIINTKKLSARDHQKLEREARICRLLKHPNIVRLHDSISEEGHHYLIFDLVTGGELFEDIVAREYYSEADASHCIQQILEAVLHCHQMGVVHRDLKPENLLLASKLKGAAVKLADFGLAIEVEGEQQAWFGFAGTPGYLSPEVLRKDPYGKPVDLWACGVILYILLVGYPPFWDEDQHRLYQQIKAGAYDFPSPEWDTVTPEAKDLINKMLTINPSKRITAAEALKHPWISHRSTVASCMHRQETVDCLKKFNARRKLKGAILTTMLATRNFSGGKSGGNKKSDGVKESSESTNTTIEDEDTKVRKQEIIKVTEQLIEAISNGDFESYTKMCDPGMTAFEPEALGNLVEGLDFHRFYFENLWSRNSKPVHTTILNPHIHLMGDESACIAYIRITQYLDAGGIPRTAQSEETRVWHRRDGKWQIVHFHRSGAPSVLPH

Sequence of Ribosomal protein S6 kinase alpha-6 (Homo sapiens) (Q9UK32 whole entry): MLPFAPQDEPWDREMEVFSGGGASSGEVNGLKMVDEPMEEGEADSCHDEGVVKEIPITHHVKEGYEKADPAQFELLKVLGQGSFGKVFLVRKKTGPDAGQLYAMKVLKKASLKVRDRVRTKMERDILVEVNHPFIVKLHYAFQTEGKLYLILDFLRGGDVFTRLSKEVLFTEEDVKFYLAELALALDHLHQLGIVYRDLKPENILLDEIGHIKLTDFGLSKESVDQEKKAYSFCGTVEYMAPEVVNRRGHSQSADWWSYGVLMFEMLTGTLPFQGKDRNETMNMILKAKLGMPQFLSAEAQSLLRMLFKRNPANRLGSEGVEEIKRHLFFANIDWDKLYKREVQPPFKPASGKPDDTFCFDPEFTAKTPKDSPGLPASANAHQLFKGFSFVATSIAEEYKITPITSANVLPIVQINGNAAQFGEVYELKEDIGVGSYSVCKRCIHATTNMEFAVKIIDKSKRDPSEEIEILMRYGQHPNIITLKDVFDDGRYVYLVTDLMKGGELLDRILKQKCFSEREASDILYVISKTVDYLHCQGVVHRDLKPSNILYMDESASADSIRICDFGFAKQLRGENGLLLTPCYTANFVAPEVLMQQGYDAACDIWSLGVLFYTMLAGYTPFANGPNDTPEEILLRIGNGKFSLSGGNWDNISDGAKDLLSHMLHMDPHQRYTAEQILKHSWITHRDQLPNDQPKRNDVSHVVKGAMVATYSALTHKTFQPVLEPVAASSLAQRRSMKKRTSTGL

As for `NS(=O)(=O)c1cccc(-c2cc3ccncc3cc2OCc2ccccc2)c1`, the inhibition (in general, the relative decrease from the control value, in per cent) in assay [1] amounted to 3.01%; in [2], 3.46%; in assay [3], 3.63%; in assay [4], 5.08%; in assay [5], 6.91%; in assay [6] it was 9.81%. The inhibition was 1.63% in [7]; 4.1% in assay [8]; 5.8% in assay [9]; -0.75% in [10]; 7.06% in assay [11]; 8.52% in [12]. The inhibition in [13] was 11.3%; in [14], 3.31%; in assay [15] it was 3.45%; in assay [16], 2.26%; in [17], 3.2%; in assay [18], 0.47%. Moreover, the inhibition in assay [19] was determined as 0.96%; in assay [20], 4.23%.

With `COc1cc(/C=N/Nc2ncnc3c2cnn3C(C)C)ccc1O`, the inhibition in assay [1] worked out at 3.17%; in assay [2], 1.69%; in assay [3], 2.88%; in assay [4], 1.5%; in [5] it was 1.93%; in assay [6], 0.68%. In addition, the inhibition in assay [7] turned out to be 2.8%; in [8], 1.32%; in assay [9], 4.22%; in assay [10] it was 3.01%; in assay [11] it was 4.32%; in assay [12], 7.43%. Also, the inhibition in assay [13] worked out at 22.3%; in assay [14], 1.45%; in assay [15] it was 7.43%; in assay [16], 1.52%; in assay [17] it was 12.1%; in assay [18], 1.23%. For the same compound, the inhibition in assay [19] was 0.59%; in [20], -0.2%.

With `NS(=O)(=O)c1cccc(Nc2cc(-c3ccc(F)cc3)n[nH]2)c1`, the inhibition was 4.03% in [1]; 3.81% in [2]; 7.2% in assay [3]; 3.76% in [4]; 8.09% in [5]; 3.81% in [6]. Besides, the inhibition in [7] was 7.42%; in [8], 3.82%; in [9] it was 14.4%; in [10] it was 2.4%; in assay [11], 10.9%; in assay [12] it was -3.46%. Further, the inhibition in [13] was 12.6%; in assay [14], 1.36%; in assay [15], 5.97%; in assay [16] it was 3.15%; in [17] it was 11.2%; in assay [18], -0.34%. Besides, the inhibition in assay [19] is -0.05%; in [20] it was 2.68%.

Regarding `COc1cccc(-n2ncc3c(N/N=C/c4ccc(S(C)(=O)=O)cc4)ncnc32)c1`, the inhibition in assay [1] was 3.2%; in assay [2], 3.81%; in assay [3], 10.1%; in [4], 6.74%; in assay [5], 4.33%; in assay [6], -0.55%. The inhibition in [7] stood at 2.6%; in [8], 1.41%; in [9], 2%; in assay [10] it was 3.56%; in assay [11], 4.43%; in assay [12], 14.7%. In addition, the inhibition in assay [13] stood at 37.4%; in assay [14] it was 13.7%; in assay [15] it was 52.5%; in assay [16], 20.1%; in [17], 60.8%; in assay [18], 0.78%. Further, the inhibition is 0.51% in assay [19] and -0.15% in [20].
